The nature of this assay: NCI Yeast Anticancer Drug Screen. Data for the mlh1 rad18 strain (AID 175). The following applies: S. cerevisiae mlh1 rad18 strain growth inhibition, hits give high values. As for the experimental part:
Growth inhibition of yeast strains with defined genetic alterations is measured as a screen for potential anti-cancer activity. Selected strains with alterations in DNA damage repair or cell cycle control were exposed to compounds and growth inhibition was measured relative to vehicle treated controls. The strain used in this assay is mlh1 rad18

Where [1] appears, read: at 5.0 µM (retest, dose inferred, filed as 0.5).
Setting [2] is: at 50.0 µM (retest, dose inferred, filed as 5.0).

Compounds without any hit were thinned out: in the full panel of roughly 79,000, 15% have a hit. A number with no mark means an inactive call. Calls of active or inactive are those of the source. No stated cut-off is given here; in the data, active means growth inhibition above about 70%; inactive means the rest.

Consider `Cc1cccc2c(Cl)c3cccc(C)c3nc12`, for which the growth inhibition under setting [1] was -16%, the growth inhibition under setting [2] is 49% and the growth inhibition (at 50.0 µM) is 10.1%.
The like results for `CCCCCCCCNCCCCCCCC` were, in that order, 80% (active), 99% (active) and 99.3% (active).
Taken in the same sequence, the figures for `Cc1c(Cl)c(C)c(Cl)c(O)c1Cl` were 33%, 97% (active) and 72.2% (active).
As to `O=S(=O)(NNc1ccccc1)c1ccccc1`, the growth inhibition reads like this: under setting [1], -25%; under setting [2], 51%; (at 50.0 µM) 54.5%.
The like results for `CCCCCCCCCCCCCCCCCCNc1nc(=O)n(C2CC(OP(=O)(O)OCC3OC(n4cc(F)c(=O)[nH]c4=O)CC3O)C(CO)O2)cc1F` (configuration not stated) were, in that order, 34%, 93% (active) and 86% (active).
Taken in the same sequence, the figures for `CCCCN(CCCC)c1ccc(N=Nc2ccc(S(=O)(=O)O)cc2)cc1` were 51%, 99% (active) and 88.2% (active).
As to `O=C1c2cccc3cccc(c23)C(=O)N1O`, the growth inhibition was 23% under setting [1], 99% (active) under setting [2] and 86.4% (active) (at 50.0 µM).
As to `CC1(C)CC(=O)C(/C=N/c2nc(-c3ccc(Br)cc3)cs2)=C(O)C1`, the growth inhibition under setting [1] is 0%, the growth inhibition under setting [2] was 99% (active) and the growth inhibition (at 50.0 µM) is 98.8% (active).
With `c1ccc([P+](CCN2Cc3ccccc3C2)(c2ccccc2)c2ccccc2)cc1`, the growth inhibition under setting [1] is 71% (active), the growth inhibition under setting [2] was 87% (active) and the growth inhibition (at 50.0 µM) is 88.8% (active).
The like results for `OC1(c2ccccc2)C2CC=CC2C1(c1ccccc1)c1ccccc1` (configuration not stated) were, in that order, 19%, 76% (active) and 0.45%.
Taken in the same sequence, the figures for `COc1cc(NCCCCNCC(C)(C)C)c2ncccc2c1` were -1%, 31% and 37.1%.
For `CCOC(=O)/C(=C\c1ccc(F)cc1)C(C)=O`, the growth inhibition under setting [1] was 6%, the growth inhibition under setting [2] was 97% (active) and the growth inhibition (at 50.0 µM) is 91.9% (active).
As for `Cc1nc2sc3c(c2c(=O)o1)CCCC3`, the growth inhibition under setting [1] was -2%, the growth inhibition under setting [2] is -2% and the growth inhibition (at 50.0 µM) is 26%.
For the compound `CC(=O)/C(=C\c1ccc(Cl)c(Cl)c1)C(=O)C(C)CN(C)C` (configuration not stated), the growth inhibition under setting [1] was 16%, the growth inhibition under setting [2] is 97% (active) and the growth inhibition (at 50.0 µM) was 90.3% (active).
